PubChem BioAssay (NCI)
Compounds without any hit were thinned out: in the full panel of roughly 83,000, 20% have a hit.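 Percent growth is the endpoint: 0 to 100 indicates growth inhibition (40 means 60% inhibition), 0 means no net growth, and negative values indicate cell death.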 A number with no mark means an inactive call. Calls of active or inactive are those of the source. The calls were made as follows: active = growth percent below 10; inactive = the rest.

Test system: DU-145 prostate
Assay: NCI-60 one-dose screen, 48 h (100 = growth as untreated, 0 = no growth, -100 = all killed)
Conditions: 10 µM unless noted

Question: Which growth does the source give for `C=C1C(=O)O[C@H]2[C@H]1CC/C(COC(=O)C(=O)c1cn(Cc3ccccc3)c3ccccc13)=C\CC[C@@]1(C)O[C@@H]21` here?
Answer: -54.1% (active)

Question: For `CN(CCCCN(C)CCOS(C)(=O)=O)CCOS(C)(=O)=O`, which growth is on record?
Answer: 96.7%

Question: Which growth does the source give for `NC(=O)CNc1ccc([As]=[As]c2ccc(NCC(N)=O)cc2)cc1` (stereo not given) here?
Answer: 60.3%

Test system: K-562 leukemia
Assay: as above
Conditions: 10 µM unless noted

Question: Which growth does the source give for `O=NN1CCCc2cccc(O)c21` here?
Answer: 9.43% (active)

Question: `Fc1ccc2c(c1)c(-c1nc(-c3c[nH]c4ncccc34)cs1)cn2CCN1CCOCC1` was tested. Which growth did it give?
Answer: 18.6%

Question: `CC(=O)Nc1nc2c(s1)CC[C@@]1(C)C2=CC[C@H]2[C@@H]3CC[C@H](O)[C@@]3(C)CC[C@@H]21` was tested. Which growth did it give?
Answer: 17.5%

Question: For `CN(C)CC(C(=O)Cc1ccccc1)c1ccccc1` (stereo not given), which growth is on record?
Answer: 47.2%

Question: `CCOC(=O)[C@@H](C)C[C@H](Cc1ccccc1)NC(=O)c1csc([C@@H](C[C@H](C(C)C)N(C)C(=O)[C@H](CCC(C)C)NC(=O)[C@H]2CCCCN2C)OC(C)=O)n1` was tested. Which growth did it give?
Answer: 7.91% (active)

Question: For `CCCCCCCCCCCCCCCCCC1OC[C@H](COC(=O)O[C@@H](C(=O)O[C@H]2C[C@@]3(O)[C@@H](OC(=O)c4ccccc4)[C@@H]4[C@]5(OC(C)=O)CO[C@@H]5C[C@H](O)[C@@]4(C)C(=O)[C@H](OC(C)=O)C(=C2C)C3(C)C)[C@@H](NC(=O)c2ccccc2)c2ccccc2)O1` (stereo not given in full), which growth is on record?
Answer: 37.5%

Question: `c1cnc2[nH]cc(-c3csc(-c4cn(CCCCN5CCCCC5)c5ccccc45)n3)c2c1` was tested. Which growth did it give?
Answer: 10.9%

Question: Which growth does the source give for `C=C1C[C@](OC)([C@H](O)C(=O)N[C@@H](OC)[C@@H]2C[C@@H](O)C(C)(C)[C@@H](C[C@@H](COC)OC)O2)O[C@H](C)[C@@H]1C` here?
Answer: -50.1% (active)

Question: With `O=C(Nc1ccc(O)cc1)C(Cl)(Cl)Cl` as the compound, how does the growth read?
Answer: 98.2%

Question: With `Cc1c(NS(=O)(=O)c2ccccc2)ccc([N+](=O)[O-])c1Cl` as the compound, how does the growth read?
Answer: 74.4%

Question: For `CCCCN1CCCC[C@@H]1C(=O)N[C@H](C(=O)N(C)[C@H](C[C@@H](OC(C)=O)c1nc(C(=O)NC2CCC(C(=O)OC)CC2)cs1)C(C)C)C(C)C` (stereo not given in full), which growth is on record?
Answer: 9.52% (active)

Question: `Cn1cc(-c2csc(-c3cn(CCCCN4CCCCC4)c4ccc(F)cc34)n2)c2cccnc21` was tested. Which growth did it give?
Answer: -76.1% (active)

Question: `CC1=C(CN)C2=C(C)C3(CC3)[C@@](C)(O)C(=O)C2=C1` was tested. Which growth did it give?
Answer: 111%

Question: With `CC(=O)O[C@H]1C(=O)[C@@]2(C)[C@H]([C@H](OC(=O)c3ccccc3)[C@]3(O)C[C@H](OC(=O)[C@H](OC(=O)OC[C@H]4COC(C)(C)O4)[C@@H](NC(=O)c4ccccc4)c4ccccc4)C(C)=C1C3(C)C)[C@]1(OC(C)=O)CO[C@@H]1C[C@@H]2O` as the compound, how does the growth read?
Answer: 11.6%

Question: Which growth does the source give for `Cn1cc(-c2csc(-c3cn(CCN4CCOCC4)c4ccc(F)cc34)n2)c2cccnc21` here?
Answer: 9.34% (active)

Question: With `Brc1ccc2c(c1)c(-c1nc(-c3c[nH]c4ncccc34)cs1)cn2CCN1CCOCC1` as the compound, how does the growth read?
Answer: 24.3%

Question: With `COC(=O)[C@@H](C)C[C@H](Cc1ccccc1)NC(=O)c1csc([C@@H](C[C@H](C(C)C)N(C)C(=O)[C@@H](NC(=O)[C@H]2CCCCN2C)C2CCCCC2)OC(C)=O)n1` as the compound, how does the growth read?
Answer: -0.636% (active)

Question: With `CC(=O)OC1CCC2(C)C(CCC3C2CC(=O)C2(C)C3CC(Sc3ccc(N(CCCl)CCCl)cc3)C2C(C)=O)C1` (stereo not given) as the compound, how does the growth read?
Answer: 7.43% (active)

Question: How did the growth turn out when `COc1ccc(S(=O)(=O)N(Cc2ccc3c(c2)C=CC(C)(C)O3)c2ccccc2)cc1OC` was run?
Answer: 63.2%

Question: For `CC[C@H](C)[C@H](NC(=O)[C@H]1CCCCN1C)C(=O)N(C)[C@H](CC(=O)c1nc(C(=O)N[C@@H](Cc2ccccc2)C[C@H](C)C(=O)O)cs1)C(C)C`, which growth is on record?
Answer: 32.2%

Question: `COC(=O)[C@@H](C)C[C@H](Cc1ccccc1)NC(=O)c1csc([C@@H](C[C@H](C(C)C)N(C)C(=O)[C@@H](NC(=O)C23CC(NC(C)=O)(C2)C3)C2CC2)OC(C)=O)n1` was tested. Which growth did it give?
Answer: 14.2%

Question: With `O=C1CC2(CC3(Cl)C(Cl)=C(Cl)C2(Cl)C3(Cl)Cl)C(=O)O1` (stereo not given) as the compound, how does the growth read?
Answer: 97.9%

Question: How did the growth turn out when `C[n+]1c(/C=C/c2ccc(N(CCCl)CCCl)cc2)sc2ccccc21` was run?
Answer: 15.3%

Question: `CC[C@H](C)[C@H](NC(=O)NC(C)(C)C)C(=O)N(C)[C@H](C[C@@H](OC(C)=O)c1nc(C(=O)N[C@@H](Cc2ccccc2)C[C@H](C)C(=O)OC)cs1)C(C)C` was tested. Which growth did it give?
Answer: 7.43% (active)

Question: For `CCCCCCCC[N+](C)(CCCCCCCC)CCCCCCCC`, which growth is on record?
Answer: 86.9%

Question: Which growth does the source give for `CC(=O)O[C@H]1C(=O)[C@@]2(C)[C@H]([C@H](OC(=O)c3ccccc3)[C@]3(O)C[C@H](OC(=O)[C@H](OC(=O)OC[C@@H]4COC(C)(C)O4)[C@@H](NC(=O)c4ccccc4)c4ccccc4)C(C)=C1C3(C)C)[C@]1(OC(C)=O)CO[C@@H]1C[C@@H]2O` here?
Answer: 13.8%

Question: Which growth does the source give for `CC(=O)O[C@H]1C(=O)[C@@]2(C)[C@H]([C@H](OC(=O)c3ccccc3)[C@]3(O)C[C@H](OC(=O)[C@H](OC(=O)OCC4COC(C)(C)O4)[C@@H](NC(=O)c4ccccc4)c4ccccc4)C(C)=C1C3(C)C)[C@]1(OC(C)=O)CO[C@@H]1C[C@@H]2O` (stereo not given in full) here?
Answer: 19.8%

Question: Which growth does the source give for `CC[C@H](C)[C@H](NC(=O)C12CC(NC(C)=O)(C1)C2)C(=O)N(C)[C@H](C[C@@H](OC(C)=O)c1nc(C(=O)N[C@@H](Cc2ccccc2)C[C@H](C)C(=O)OC)cs1)C(C)C` here?
Answer: 11.5%

Question: With `CCn1cnc2c(Nc3cccc(Cl)c3)nc(N[C@@H]3CCCC[C@@H]3N)nc21` as the compound, how does the growth read?
Answer: -2.92% (active)

Question: How did the growth turn out when `O=C(O)C1C(C(=O)O)C2(Cl)C(Cl)=C(Cl)C1(Cl)C2(Cl)Cl.[Hg]` (stereo not given) was run?
Answer: 15.1%

Question: With `CC[C@H](C)[C@H](NC(=O)[C@H]1CCCCN1C)C(=O)N(C)[C@H](C[C@@H](OC(C)=O)c1nc(C(=O)N[C@@H](Cc2ccccc2)C[C@H](C)C(=O)OC)cs1)C(C)C` as the compound, how does the growth read?
Answer: 4.21% (active)

Question: For `CN1C(=O)C(=Cc2cn(CCCCCCn3c4ccccc4c(=O)c4ccccc43)c3ccccc23)C(=O)N(C)C1=O`, which growth is on record?
Answer: 88.3%

Question: How did the growth turn out when `CC(C)(C)C(=O)OCOP(=O)(OCOC(=O)C(C)(C)C)C1CCCN(O)C1=O` (stereo not given) was run?
Answer: 8.42% (active)

Question: Which growth does the source give for `COC(=O)[C@@H](C)C[C@H](Cc1ccc2ccccc2c1)NC(=O)c1csc([C@@H](C[C@H](C(C)C)N(C)C(=O)[C@@H](NC(=O)[C@H]2CCCCN2C)C(C)C)OC(C)=O)n1` here?
Answer: 25.7%

Question: How did the growth turn out when `C=C1C(=O)O[C@H]2[C@H]1CC/C(COC(=O)C(=O)c1cn(Cc3ccccc3)c3ccccc13)=C\CC[C@@]1(C)O[C@@H]21` was run?
Answer: 5.58% (active)

Question: With `CN(CCCCN(C)CCOS(C)(=O)=O)CCOS(C)(=O)=O` as the compound, how does the growth read?
Answer: 93.3%

Question: How did the growth turn out when `NC(=O)CNc1ccc([As]=[As]c2ccc(NCC(N)=O)cc2)cc1` (stereo not given) was run?
Answer: 19%
